# Hits are enriched below; roughly 7.3% of the tested compounds scored in any of these assays.
# Tau fibril ThT: inhibitors of human tau fibril formation, thioflavin T binding; hit rate 2.1% among 270,000; Potency, µM (series often up to 57.4 µM), without a hit: at the highest dose activity, negative = inhibition, most hits filed as inhibitors; recombinant tau K18 P301L, heparin-induced fibrillization, ThT fluorescence; P10636; also: nearly all actives have a fitted effect of over 55% in size
# Target sequence (P10636 561-689 P618L limits assumed): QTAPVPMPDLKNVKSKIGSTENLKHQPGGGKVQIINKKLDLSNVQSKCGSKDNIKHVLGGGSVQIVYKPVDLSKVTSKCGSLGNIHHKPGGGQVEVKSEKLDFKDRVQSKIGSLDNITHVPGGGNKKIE
#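 Heparin-induced fibrillization of the P301L-mutant K18 repeat-domain fragment of human tau was followed by ThT binding in quantitative high-throughput format.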
# Gal4-VP16 FLuc: inhibits Gal4-VP16 luciferase reporter, ROR gamma counter-screen. Drosophila S2 Gal4-VP16 UAS-luciferase, luminescence, 20 h. Potency, µM (highest dose often 53.6 µM), inactives show top-dose activity, negative = inhibition, usual class: inhibitors. hit rate 3.5% among 310,000. AID 2546;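 also: Gal4-VP16 expression switched on by copper sulfate through the metallothionein promoter; nearly all actives have a fitted effect of over 50% in size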
# Tau fibril FP: inhibitors of human tau fibril formation; P10636; K18 P301L tau heparin fibrillization, Alexa594 FP, 6 h; Potency, µM (top dose mostly 57.7 µM), for inactives: at the top dose activity, negative = inhibition, actives largely listed as inhibitors; hit rate 0.39% among 280,000; also: nearly all actives have a fitted effect of over 55% in size
#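 Human K18 P301L fragment (15 uM unlabeled plus 0.24 uM Alexa 594-labeled) in 100 mM sodium acetate pH 7 with compound, aggregation induced by 20 uM heparin for 6 hr at 37 C. ThT (30 uM) added for 1 hr, then Alexa 594 FP read.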
# Tau fluor cs: counter-screen for tau fibril formation inhibitors. AID 1463. hit rate 0.93% among 280,000. Potency, µM (titrated, usually from 57.7 µM), without a hit: at the highest dose activity change, negative = decrease. tau K18 P301L (four-repeat tau fragment) Alexa594 fluorescence, heparin fibrillization; also: nearly all actives have a fitted effect of over 55% in size
#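 Human K18 P301L tau (15 uM unlabeled plus 0.24 uM Alexa 594-labeled, final) in 100 mM sodium acetate pH 7 was mixed with compound and 20 uM heparin and incubated 6 hr at 37 C.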
# RORg inh: inhibitors of mouse ROR gamma transcriptional activity; P51450; Drosophila S2 Gal4-RORgamma UAS-luciferase reporter, 20 h; Potency, µM (series often up to 53.6 µM), for inactives: top-dose activity change, negative = inhibition, hits mostly inhibitors; AID 2551; hit rate 5.4% among 310,000; also: nearly all actives have a fitted effect of over 60% in size
#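 Schneider cells (Drosophila), stable Gal4 DBD–ROR gamma + UAS-luc; 1 hr cmpd preincubation; Cu2+ induction 700 uM final; 20 hr ambient; luminescence.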
# * = called active by the depositor; ? = inconclusive; / = no result given; [ ] = dose if it differs, or a comment. Calls follow the shape of the dose curve; as a rule, active = well fitted curve in the direction sought with a large enough effect; inconclusive = small, poorly fitted or top-dose-only effect, or another doubt; inactive = no such curve, though single readings can be large; an effect the other way counts as inactive or inconclusive. % is scaled to controls: 0 for no effect and ±100 for the full control effect; potency is read from the fitted curve at half-maximal effect.
SMILES,Tau fibril ThT,Gal4-VP16 FLuc,Tau fibril FP,Tau fluor cs,RORg inh
O=C(NC(=S)N1CCCCC1)c1cccnc1,-7.4%,3.16µM*,-8.3%,-5.3%,0.708µM*
CCN(CC)c1ccc(/C=N/Nc2nc3ccccc3[nH]2)cc1,3.16µM*,3.98µM*,?,7.94µM*[quencher],3.16µM*
CCS(=O)(=O)N1Cc2ccccc2CC1C(=O)Nc1nnc(SCc2c(Cl)cccc2Cl)s1 (configuration not stated),-13.4%,6.31µM*,-2.6%,-26.7%,5.01µM*
CCOc1ccc(C(=O)N/N=C/c2ccccc2[N+](=O)[O-])cc1,?,?,5.1%,-9.5%,-33.4%
CCOC(=O)C1=C(C)N=c2s/c(=C3\C(=O)Nc4ccccc43)c(=O)n2C1c1ccc2c(c1)OCO2 (configuration not stated),17.8µM*,-2.7%[0.365 µM],?,?,27.7%
CCCCN(CCCC)CC(O)c1cc(Cl)cc2c1-c1ccc(Cl)cc1/C2=C/c1ccc(Cl)cc1 (configuration not stated),/,?,/,/,-19.1%
NC[C@](O)(CS(=O)(=O)O)c1ccc(Cl)cc1,-2.7%,4.3%,3.0%,2.4%,7.2%
CCC(=O)C1=C(c2ccc(F)cc2)N(C(=O)CC)n2cnnc2S1,10µM*,/,?,-27.9%,/
COc1ccc(N2C3=C(CC4=C2CCCC4=O)C(=O)CCC3)cc1,?,-19.0%,?,-29.6%,-25.1%
COc1ccc(NC(=O)CSC2=Nc3ccccc3N=C(c3ccc(F)cc3)C2)cc1OC,-6.0%,/,4.8%,-26.8%,/
CCOCCCn1c(SCC(=O)Nc2cc(C)ccc2C)nc2c(oc3ccccc32)c1=O,6.0%,/,1.7%,-3.0%,/
CCc1ccc(Nc2n[n+](-c3ccccc3)c(/C=C/c3ccccc3)s2)cc1,/,-87.7%,/,/,?
COc1ccc(CCNC(=S)Nc2ccccc2C)cc1,-8.3%,20µM*,-1.1%,-6.8%,5.01µM*
CCn1c(-c2nn(C)cc2Cl)n[nH]c1=S,-11.8%,?,-1.2%,-2.6%,11.2µM*
CC(=O)Nc1ccc(S(=O)(=O)N(Cc2ccccc2)Cc2ccccc2)cc1,0.0%,/,?,?,/
Cc1cccc(C(=O)NCC(=O)OCc2cc(=O)n3nc(C)sc3n2)c1,-9.8%,/,7.5%,-2.5%,/
O=c1c(C(c2ccccc2)c2c(O)sc3ccccc3c2=O)c(O)sc2ccccc12,?,-7.9%,?,-19.9%,5.7%
CC(C(=O)c1ccc(-c2ccccc2)cc1)[n+]1ccccc1 (configuration not stated),-4.3%,-5.9%,6.3%,2.6%,?
CCc1ccc(Nc2nnc(SCC(=O)Nc3ccc(C(=O)O)cc3)s2)cc1,-17.4%,7.08µM*,-6.9%,-13.6%,5.01µM*
Oc1ccc(/C=N/NC(=S)N2CCOCC2)cc1,?,?,1.2%,-20.3%,1.12µM*
CCOC(=O)c1c(NC(=O)C2=C(C)NC(=S)NC2c2ccc(F)cc2)sc(C)c1C (configuration not stated),-6.3%,?,0.5%,-11.8%,12.6µM*
CCN(CC)CCCNC1=C(Cl)C(=O)c2ccccc2C1=O,?,?,-8.4%,-25.0%,7.94µM*
Nc1c(C(=O)Nc2nc3ccccc3s2)sc2nc(-c3cccs3)ccc12,?,-18.9%,4.2%,12.6µM*[quencher],18.3%
Cc1ccc(-n2c([C@@H]3C[C@H]3c3ccccc3)n[nH]c2=S)cc1,-17.7%,?,-11.1%,-17.2%,2.82µM*
COC(=O)CCC(=O)NNC(=O)c1ccc(Cl)cc1Cl,-11.2%,-14.2%,-0.4%,-11.1%,11.2µM*
SMILES,Tau fibril ThT,Gal4-VP16 FLuc,Tau fibril FP,Tau fluor cs,RORg inh
S=C(Nc1ccc(Oc2ccccc2)cc1)NC1CCCC1,-10.6%,5.01µM*,13.3%,?,5.01µM*
CN(C)c1ccc(N=C/C=C2\N(C)c3ccccc3C2(C)C)cc1,5.01µM*,-2.7%,-7.1%,?,-25.1%
Cc1ccc(NC(=O)CN2C(=O)S/C(=C/c3ccc(O)c([N+](=O)[O-])c3)C2=O)cc1C,7.94µM*,1.0%,?,?,40.5%
N#C/C(=C(\O)c1cc(Cl)sc1Cl)c1nc2ccccc2[nH]1,/,?,/,/,2.51µM*
Cc1noc(C)c1-c1cncnc1NCc1cccnc1,/,4.6%,/,/,-30.1%
CCc1cccc(OCC(=O)Nc2ccc(S(=O)(=O)Nc3ncccn3)cc2)c1,0.1%,/,-3.3%,-0.7%,/
O=C(N/N=C/c1cn(Cc2ccccc2)c2ccccc12)c1cccnc1,?,8.91µM*,13.6%,?,7.08µM*

# Assay outcomes: PubChem BioAssay, National Center for Advancing Translational Sciences (NCATS)
